Among the data in PubChem BioAssay are composite z-score and z-score values, retold here.

Assay [1] is described as follows: compounds binding Alexa647 anti-His antibody – biochemical, small-molecule microarray, 635 nm fluorescence, artefact control for SMM control protein annotation, primary screen (AID 1128).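 Also: score merges feature fluorescence with signal-to-noise for each printed compound spot.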 Conditions: higher = more signal.
The subject of assay [2] is Human papillomavirus type 1a E7 protein (residues 1-88). The assay can be described thus: HPV1a E7 small-molecule binders, primary screen, biochemical, small-molecule microarray, residues 1-88, 635 nm (AID 1129). The conditions noted are these: small-molecule microarray binding, fluorescence 635 nm; higher = more signal.
The target in assay [3] is Focal adhesion kinase 1 (Homo sapiens) (UniProt Q05397). The assay can be described thus: PTK2 protein binding on printed compound slides – biochemical, small-molecule microarray, 635/667 nm fluorescence, BSA, DTT, primary screen (AID 1130).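 Also: composite of spot emission at 667 nm and signal to noise over triplicate slides.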 Conditions: 635 nm fluorescence, higher = more signal.
Chain of Focal adhesion kinase 1 (Homo sapiens) (Q05397 whole entry, looked up): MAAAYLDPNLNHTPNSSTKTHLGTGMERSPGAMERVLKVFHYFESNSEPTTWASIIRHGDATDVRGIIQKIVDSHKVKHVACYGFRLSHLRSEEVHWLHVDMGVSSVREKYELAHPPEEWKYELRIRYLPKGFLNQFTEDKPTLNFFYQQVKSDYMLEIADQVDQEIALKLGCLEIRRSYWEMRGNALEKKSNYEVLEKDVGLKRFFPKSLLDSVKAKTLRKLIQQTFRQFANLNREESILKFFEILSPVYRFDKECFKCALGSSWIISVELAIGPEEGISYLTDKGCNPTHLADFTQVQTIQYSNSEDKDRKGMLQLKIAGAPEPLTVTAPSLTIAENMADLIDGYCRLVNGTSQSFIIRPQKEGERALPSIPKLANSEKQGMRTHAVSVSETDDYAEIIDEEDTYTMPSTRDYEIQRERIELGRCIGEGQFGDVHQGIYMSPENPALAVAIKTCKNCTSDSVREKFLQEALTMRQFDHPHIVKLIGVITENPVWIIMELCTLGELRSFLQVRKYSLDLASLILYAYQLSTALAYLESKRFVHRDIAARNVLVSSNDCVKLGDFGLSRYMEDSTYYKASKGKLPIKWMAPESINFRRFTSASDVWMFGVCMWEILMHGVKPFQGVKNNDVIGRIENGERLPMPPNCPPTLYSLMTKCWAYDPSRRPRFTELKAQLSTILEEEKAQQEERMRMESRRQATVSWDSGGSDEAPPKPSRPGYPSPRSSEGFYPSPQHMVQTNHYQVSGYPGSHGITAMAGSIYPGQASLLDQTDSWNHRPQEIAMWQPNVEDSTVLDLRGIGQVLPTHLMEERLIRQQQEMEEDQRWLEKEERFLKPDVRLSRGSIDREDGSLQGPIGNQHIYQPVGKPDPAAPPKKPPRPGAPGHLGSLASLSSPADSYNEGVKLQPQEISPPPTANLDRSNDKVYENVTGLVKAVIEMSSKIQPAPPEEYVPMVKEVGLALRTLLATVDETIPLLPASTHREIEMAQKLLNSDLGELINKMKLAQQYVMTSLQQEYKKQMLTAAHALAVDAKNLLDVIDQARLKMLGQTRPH
Assay [4] concerns Fibrinogen (Alexa647-labelled). Kind of assay: Alexa647-fibrinogen binding to printed small molecules – biochemical, small-molecule microarray, 635/667 nm fluorescence, artefact control for SMM control-protein annotation, profiling panel (AID 1131).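 Also: z-score merges 667 nm fluorescence with per-spot signal-to-noise over triplicate slides.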 The conditions noted are these: fibrinogen-A647 binding fluorescence, higher = more signal.
The target in assay [5] is Follistatin (Homo sapiens) (UniProt P19883). The assay can be described thus: FST protein binding to printed compounds – biochemical, small-molecule microarray, 635/667 nm fluorescence, primary screen (AID 1132). Conditions: 635 nm fluorescence, higher = more signal.
Chain of Follistatin (Homo sapiens) (P19883 whole entry, looked up): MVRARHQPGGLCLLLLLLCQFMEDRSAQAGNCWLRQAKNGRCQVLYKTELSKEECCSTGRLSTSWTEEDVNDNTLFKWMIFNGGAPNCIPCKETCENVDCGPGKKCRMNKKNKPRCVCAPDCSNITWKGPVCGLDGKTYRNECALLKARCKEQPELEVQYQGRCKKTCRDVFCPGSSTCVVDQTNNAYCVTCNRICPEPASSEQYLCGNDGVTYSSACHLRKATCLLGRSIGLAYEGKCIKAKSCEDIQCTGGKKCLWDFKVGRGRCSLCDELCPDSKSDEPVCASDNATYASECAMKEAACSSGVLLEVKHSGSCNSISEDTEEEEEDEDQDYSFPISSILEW
In assay [6] the target is Fibroblast growth factor 2 (Homo sapiens) (UniProt P09038). The assay can be described thus: basic fibroblast growth factor binding to printed compounds – biochemical, small-molecule microarray, 635/667 nm fluorescence, primary screen (AID 1133). Conditions: FGF2, fluorescence 635/667, higher = more signal.
Chain of Fibroblast growth factor 2 (Homo sapiens) (P09038 whole entry, looked up): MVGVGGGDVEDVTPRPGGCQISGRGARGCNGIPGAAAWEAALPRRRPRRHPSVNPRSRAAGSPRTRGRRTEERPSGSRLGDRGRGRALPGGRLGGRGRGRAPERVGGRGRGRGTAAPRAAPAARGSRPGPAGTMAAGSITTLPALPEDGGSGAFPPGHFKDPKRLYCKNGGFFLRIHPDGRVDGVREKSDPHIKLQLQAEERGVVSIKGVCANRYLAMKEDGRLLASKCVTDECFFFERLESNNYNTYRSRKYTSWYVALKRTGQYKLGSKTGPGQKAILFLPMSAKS
Assay [7] in a line: JC-1 mitochondrial potential readout, lung cancer cells – cell-based, A549, JC-1 fluorescence, basal, 24 h, 100 nL, profiling panel (AID 1138).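 Also: A549 lung adenocarcinoma cells under basal conditions with no added stimulus; test concentration not given here.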 Conditions: higher = more signal.
The test system of another assay is Lefty1. The assay can be described thus: Lefty1 protein binding to printed compounds – biochemical, small-molecule microarray, 635/667 nm fluorescence, primary screen (AID 1139). Conditions: fluorescence 635/667, higher = more signal.
Assay [8] concerns wheat germ agglutinin (Triticum aestivum), Alexa647-labelled. The assay can be described thus: Alexa647-WGA lectin binding to printed small molecules – biochemical, small-molecule microarray, 635/667 nm fluorescence, artefact control for SMM control-protein annotation, profiling panel (AID 1140).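 Also: score merges 667 nm feature emission with signal to noise over triplicate slides.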 The conditions noted are these: WGA-A647 binding, 635 nm fluorescence, higher = more signal.

Assay [9] addresses Luciferin 4-monooxygenase (Photinus pyralis) (UniProt P08659). Kind of assay: inhibition of purified Photinus pyralis luciferase – biochemical, luminescence, purified enzyme, 2006 set, primary screen (AID 1141).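 Also: cell-free assay with purified firefly luciferase at 100 ng per well in PBS; test concentration not given here.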 The conditions noted are these: purified firefly luciferase, SteadyGlo luminescence, 30 min; higher = more signal, called active from +8 up or from −8 down.
The subject of assay [10] is Wnt5a (protein binding on small-molecule microarray). Kind of assay: small molecules binding Wnt5a protein – biophysical, small-molecule microarray, 635/667 nm fluorescence, primary screen (AID 1142).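 Also: fluorescence read at 667 nm with signal to noise per printed feature.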 The conditions noted are these: 635 nm fluorescence, higher = more signal.
Assay [11] can be described thus: ATP-based viability of Huh7 replicon cells – cell-based, CellTiter-Glo luminescence, basal, 48 h, cytotoxicity control for HCV replication inhibitor project, primary screen (AID 1143).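 Also: Huh7 hepatoma cells carrying a hepatitis C replication reporter with no stimulus; test concentration not given here.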 The conditions noted are these: higher = more signal, called active from +8 up or from −8 down. On the technique in general: Replicon systems follow genome replication, usually without infectious particles.

Assay [12] can be described thus: Pseudomonas biofilm growth suppression – PAO1 strain, BacTiter-Glo luminescence, LB-PBS, primary screen (AID 1144). Conditions: P. aeruginosa PAO1 biofilm, 12 h, higher = more signal.
The nature of assay [13]: basal CRE-LacZ reporter activity in PC12 – cell-based, unstimulated, primary screen (AID 1145). The conditions noted are these: no forskolin, luminescence, 4.5 h, higher = more signal, called active from +8 up or from −8 down.
Assay [14] is described as follows: forskolin-driven CRE-LacZ activity in PC12 – cell-based, CRE-LacZ reporter, forskolin-stimulated, primary screen (AID 1146).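 Also: PC12 cells with 6xCRE LacZ reporter stimulated by forskolin 10 µM; beta-galactosidase reporter signal reflecting CREB driven transcription.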 Conditions: luminescence, 4.5 h, higher = more signal, called active from +8 up or from −8 down.
The target in assay [15] is Streptavidin (Streptomyces avidinii) (UniProt P22629). The assay can be described thus: compounds binding control protein streptavidin – biophysical, small-molecule microarray, 635/667 nm fluorescence, artefact control for SMM compound annotation, primary screen (AID 1147).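 Also: signal reflects streptavidin binding to arrayed compounds as a control protein.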 Conditions: higher = more signal.
Chain of Streptavidin (Streptomyces avidinii) (P22629 whole entry, looked up): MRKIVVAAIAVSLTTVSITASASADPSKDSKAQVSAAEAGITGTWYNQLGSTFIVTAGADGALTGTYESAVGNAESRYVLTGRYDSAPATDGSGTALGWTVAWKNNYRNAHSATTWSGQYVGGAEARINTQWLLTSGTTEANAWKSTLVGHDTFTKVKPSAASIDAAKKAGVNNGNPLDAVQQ
Assay [16] in a line: probe aInhba binding on compound microarray – biochemical, small-molecule microarray, 635/667 nm fluorescence, primary screen (AID 1148).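 Also: score merges 667nm spot fluorescence with signal-to-noise for antibody binding to printed compounds.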 Conditions: higher = more signal.
The target in assay [17] is Torsin-1A (Homo sapiens) (UniProt O14656). The assay can be described thus: TOR1A wild-type binding on microarray – cell lysate, small-molecule microarray, lysate, 635/667 nm, primary screen (AID 1149). Conditions: COS7 hTOR1A-WT lysate, 635 nm fluorescence, higher = more signal.
Chain of Torsin-1A (Homo sapiens) (O14656 whole entry, looked up): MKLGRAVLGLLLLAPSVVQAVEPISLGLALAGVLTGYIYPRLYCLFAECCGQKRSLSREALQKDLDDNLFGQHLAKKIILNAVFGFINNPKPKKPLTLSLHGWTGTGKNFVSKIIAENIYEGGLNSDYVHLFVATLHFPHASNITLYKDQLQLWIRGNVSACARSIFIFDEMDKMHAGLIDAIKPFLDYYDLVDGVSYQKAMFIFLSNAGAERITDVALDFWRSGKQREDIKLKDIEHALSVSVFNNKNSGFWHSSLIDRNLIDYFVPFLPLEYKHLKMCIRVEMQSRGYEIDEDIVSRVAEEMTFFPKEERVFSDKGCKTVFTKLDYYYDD
For assay [18] the target is unchanged. The assay can be described thus: torsin A mutant lysate binding on microarrays – cell lysate, small-molecule microarray, COS7 lysate, 635/667 nm fluorescence, primary screen (AID 1150).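 Also: score pools 667 nm emission and signal to noise measuring lysate protein binding.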 Conditions: COS7 hTOR1A mutant lysate, 635 nm fluorescence, higher = more signal.
For assay [19], the system named is Sonic hedgehog protein (Shh). Kind of assay: Sonic hedgehog microarray binding compounds – biochemical, small-molecule microarray, 635/667 nm fluorescence, primary screen (AID 1151).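 Also: Shh protein binding to compounds spotted on small-molecule microarray slides; score combines spot fluorescence intensity with signal-to-noise across triplicate slides.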 The conditions noted are these: 635 nm fluorescence, higher = more signal.

Active and inactive are the calls of the source. Unless noted, no rule for the calls is given here.

Chain of Luciferin 4-monooxygenase (Photinus pyralis) (P08659 whole entry, looked up): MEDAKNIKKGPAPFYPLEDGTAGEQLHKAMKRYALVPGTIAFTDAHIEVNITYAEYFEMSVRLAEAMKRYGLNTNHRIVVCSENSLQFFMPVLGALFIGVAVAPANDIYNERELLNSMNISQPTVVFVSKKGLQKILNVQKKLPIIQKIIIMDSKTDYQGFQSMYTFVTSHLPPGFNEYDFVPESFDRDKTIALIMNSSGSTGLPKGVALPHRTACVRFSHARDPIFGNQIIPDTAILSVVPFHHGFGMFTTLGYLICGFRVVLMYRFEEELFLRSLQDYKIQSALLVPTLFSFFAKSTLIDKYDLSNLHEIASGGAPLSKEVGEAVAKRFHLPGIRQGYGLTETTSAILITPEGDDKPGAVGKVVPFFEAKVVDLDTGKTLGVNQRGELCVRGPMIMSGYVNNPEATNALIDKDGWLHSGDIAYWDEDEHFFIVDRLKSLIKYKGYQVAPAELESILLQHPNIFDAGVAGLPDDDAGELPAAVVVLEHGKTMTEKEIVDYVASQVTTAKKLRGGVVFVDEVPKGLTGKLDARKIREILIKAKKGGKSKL

Turning to `CCC[C@@H]1C[C@@]1(CCC)[C@@H](NC(=O)OCc1ccccc1)c1ccc(-c2ccccc2)cc1`, the composite z-score in assay [1] is -0.526; in assay [2], -0.691; in assay [3], -0.278; in [4], -1.37; in assay [5] it was 0.136; in [6], -0.824. Also, the composite z-score is -0.543 with Lefty1; -0.693 in assay [8]; -0.189 in assay [10]; -0.504 in [15]; -0.12 in assay [16]; -0.301 in the assay with Torsin-1A (Homo sapiens) [17]. Moreover, the figures for the composite z-score (with Torsin-1A (Homo sapiens) [18]; in assay [19]) were -0.928 and -0.895, respectively. Also, the z-score in [7] is 0.289; in assay [9], -0.765 (inactive); in [11] it was -1.28 (inactive); in assay [12] it was -0.0658 (inactive); in assay [13], -0.375 (inactive); in [14], 0.785 (inactive).

For the compound `Cc1cc(C)cc(N2C(=O)CSC2c2cccc([N+](=O)[O-])c2)c1` (stereo not given), the composite z-score in assay [1] came to 2.27; in assay [2], 1.22; in assay [3] it was 1.55; in [4], 1.03; in assay [5] it was 0.45; in assay [6], 0.963. Further, the composite z-score was found to be 1.53 in the assay on Lefty1; 1.1 in [8]; 0.423 in [10]; 1.2 in assay [15]; 0.0506 in assay [16]; 0.337 in the assay with Torsin-1A (Homo sapiens) [17]. Further, the composite z-score in the assay with Torsin-1A (Homo sapiens) [18] stood at 0.526; in assay [19] it was 0.899. Besides, the z-score was 0.492 in assay [7]; -0.992 (inactive) in assay [9]; -0.894 (inactive) in [11]; 0.75 (inactive) in [12]; -0.438 (inactive) in assay [13]; -1.04 (inactive) in assay [14].

For the compound `O=C1C2C=CC(C(O)c3ccccc3)N(Nc3ccccc3F)C2C(=O)N1c1ccccc1` (stereo not given), the composite z-score in assay [1] was 0.513; in assay [2], 0.506; in assay [3] it was 0.0669; in [4], 0.168; in assay [5] it was -0.0118; in assay [6], -0.248. In addition, the composite z-score in the assay with Lefty1 was 0.347; in assay [8] it was 0.0842; in assay [10] it was 0.1; in [15], 0.23; in assay [16], -0.127; with Torsin-1A (Homo sapiens) [17] it was -0.292. Also, the composite z-score was -0.493 with Torsin-1A (Homo sapiens) [18] and -0.244 in assay [19]. Also, the z-score is 0.462 in [7]; 0.541 (inactive) in assay [9]; -1.7 (inactive) in assay [11]; 0.298 (inactive) in assay [12]; 0.0707 (inactive) in assay [13]; 0.39 (inactive) in assay [14].

For `C=CCC(OC(C)=O)[C@@H]1[C@@H](N(Cc2ccc(-c3ccccc3)cc2)C(=O)Cc2ccc(F)cc2)c2cc(OCCCO)ccc2N1C(=O)Cc1ccc(OC)cc1` (stereo not given in full), the composite z-score is -0.148 in [1]; -0.212 in assay [2]; 0.328 in assay [3]; 0.397 in assay [4]; 0.508 in assay [5]; -0.472 in [6]. Besides, the composite z-score with Lefty1 is -0.0463; in assay [8], 0.687; in assay [10], 0.205; in [15], 0.586; in [16], -0.128; in the assay with Torsin-1A (Homo sapiens) [17], 0.106. The composite z-score was -0.751 with Torsin-1A (Homo sapiens) [18] and 0.164 in assay [19]. For the same compound, the z-score in assay [7] is 0.626; in assay [9], -0.51 (inactive); in assay [11] it was 0.145 (inactive); in assay [12], 0.729 (inactive); in [13] it was 1.25 (inactive); in assay [14], 1.1 (inactive).

As for `CC(C)C(=C=CC[C@H](O)c1cccc(OCCO)c1)C[C@H](O)c1cc(Cl)cc(Cl)c1O`, the composite z-score is -0.397 in assay [1]; 0.637 in assay [2]; 0.295 in assay [3]; 0.713 in assay [4]; 1.31 in assay [5]; 0.484 in assay [6]. The composite z-score with Lefty1 is 1.3; in [8], 0.628; in [10], 0.255; in assay [15] it was 0.092; in assay [16] it was -0.116; in the assay with Torsin-1A (Homo sapiens) [17], 0.605. Moreover, the composite z-score in the assay with Torsin-1A (Homo sapiens) [18] is -0.356; in [19], 1.95. The z-score in assay [7] was 0.487; in assay [9], -0.316 (inactive); in [11], -0.254 (inactive); in [12], -1.02 (inactive); in assay [13] it was 5.53 (inactive); in assay [14], 0.813 (inactive).
